Results filed as inconclusive are left out. A number with no mark means an inactive call. Active and inactive are the calls of the source. The call rests on the fitted dose curve; in most records, active means well fitted curve in the direction sought with a large enough effect; inconclusive means small, poorly fitted or top-dose-only effect, or another doubt; inactive means no such curve, though single readings can be large; an effect the other way counts as inactive or inconclusive.

Test [1] is described as follows: SW1088 Cancer Cell Toxicity qHTS against the NCATS CANVASS Library (AID 1347350). Further: nearly all actives have a fitted effect of over 75% in size. Further: potency means the concentration at half of the fitted maximal effect. The gist of the method:
(§1)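 Per well, 1000 cells; exposure 72 h with compound at 11 final concentrations; readout CellTiter-Glo luminescence.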

A short description of test [2]: A2780 Cisplatin Sensitive Ovarian Cancer Cell Toxicity qHTS against the NCATS CANVASS Library (AID 1347353). Further: nearly all actives have a fitted effect of over 60% in size. Further: potency means the concentration at half of the fitted maximal effect. The gist of the method: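 Cells are plated at 750 per well and rest for 4 hours. Compounds are added across eleven concentrations, and incubated 72 hours before ATP is quantified by luminescence.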
Background: In qHTS, concentration-response curves come from the screen itself.

Test [3] can be described thus: UWB1.289-WTBRCA1 Cancer Cell Toxicity qHTS against the NCATS CANVASS Library (AID 1347354). Further: potency means the concentration at half of the fitted maximal effect. The essentials: (§2)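 First, 1000 cells go into each well and rest for 4 hours. Next, an 11-point dilution range is pinned in. Plates then incubate 72 hours before CellTiter-Glo addition and luminescence reading.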
Test [4] is described as follows: HEK-293 Cancer Cell Toxicity qHTS against the NCATS CANVASS Library (AID 1347355). Further: nearly all actives have a fitted effect of over 65% in size. Further: potency means the concentration at half of the fitted maximal effect. On outcome: series mostly up to about 46 µM. The gist of the method: as §2
The subject of test [5] is NAD(P)H diaphorase (Clostridium kluyveri). Description: Diaphorse counterscreen qHTS: Assay Interference Panel against the NCATS CANVASS Library (AID 1347362). The essentials:
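Counterscreen for coupling-enzyme interference: resorufin fluorescence from resazurin/NADH turnover, read after 5 min at room temperature. Compounds were tested over an 11-point series after 15 min dark preincubation with diaphorase in PBS-Tween.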
Background: A counterscreen serves to expose hits that act by an unwanted route or on another target.

Test [6] can be described thus: KB-8-5-11 Cancer Cell Toxicity qHTS against the NCATS CANVASS Library (AID 1347364). Further: nearly all actives have a fitted effect of over 75% in size. Further: potency means the concentration at half of the fitted maximal effect. The essentials: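 Terse: KB-8-5-11, 500 cells/well, 72 hr, 37C/5% CO2, 11-pt titration, CellTiter-Glo readout; confirmatory runs ± 1uM tariquidar in medium.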
The nature of test [7]: SDT Cancer Cell Toxicity qHTS against the NCATS CANVASS Library (AID 1347365). Further: nearly all actives have a fitted effect of over 60% in size. Further: potency means the concentration at half of the fitted maximal effect. The essentials: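 Cytotoxicity is measured from cellular ATP: compounds in an 11-point concentration series are pinned onto SDT cells, incubated 72 hr at 37C, then CellTiterGlo is added and luminescence read.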
The nature of test [8]: KB-3-1 Cancer Cell Toxicity qHTS against the NCATS CANVASS Library (AID 1347366). Further: nearly all actives have a fitted effect of over 75% in size. Further: potency means the concentration at half of the fitted maximal effect. The essentials: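 Seed KB-3-1 cells at 500/well in DMEM with 10% FBS, add compounds, incubate 72 hr at 37C and 5% CO2, then add CellTiter-Glo and read luminescence after 10 minutes.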
Test [9] can be described thus: qHTS for Hypoxia signaling pathway (HIF-1) antagonists against the NCATS CANVASS Library (AID 1347374). Further: nearly all actives have a fitted effect of over 60% in size. Further: potency means the concentration at half of the fitted maximal effect. The gist of the method: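 Antagonism scored as loss of CoCl2-driven (60 uM stock added) HRE beta-lactamase signal, read by CCF4 FRET at 460/530 nm. Compounds were tested in an 11-point series on ME-180 reporter cells for 17 hrs at 37C, with parallel CellTiter-Glo cytotoxicity.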

Test [10] can be described thus: qHTS for Hypoxia signaling pathway (HIF-1) agonists against the NCATS CANVASS Library (AID 1347375). Further: potency means the concentration at half of the fitted maximal effect. The essentials:
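Cells plated and rested 5 h, compounds pinned in DMSO across 11 concentrations, incubated 17 h at 37C, loaded with CCF4-AM for 2 h, fluorescence read at 460 and 530 nm, then CellTiter-Glo luminescence measured for viability and normalization.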

Test [11] is described as follows: DH5-alpha competent E. coli microbial cell viability qHTS against the NCATS CANVASS Library (AID 1347377). Conditions: outcome: dose series up to 46.1 µM unless noted. The essentials: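 Bacteria were dispensed at 0.2 OD, then compounds were pin-transferred. Plates were incubated overnight at 37C, after which BacTiter-Glo was added and luminescence measured 20 min later.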

Test [12] is described as follows: qHTS for H2AX Agonists against the NCATS CANVASS Library (AID 1347378).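 Further: phospho-H2AX S139 level in CHO-K1 lysates by TR-FRET emission ratio.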 Further: potency means the concentration at half of the fitted maximal effect. The gist of the method:
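Following overnight seeding, CHO-K1 cells are incubated with a concentration series of compound for 3 hr at 37C (final DMSO 0.76%). Cells are then lysed, detection antibodies added, and emission ratio 665/620 nm recorded after 24 hr at room temperature.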

The nature of test [13]: qHTS for Activators of p53 Stress Response Pathway screened against the NCATS CANVASS Library (AID 1347388). The essentials:
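Beta-lactamase reporter driven by p53 response elements in HCT-116 cells, read as the 460 nm/530 nm emission ratio after CCF4 loading, following 16 h of exposure to an 11-point series. Cell viability was measured in the same wells by CellTiter-Glo luminescence.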

Test [14] in a line: Secretion counterscreen for inhibitors of the SERCaMP assay screened against the NCATS CANVASS Library (AID 1347390).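 Further: light from luciferase secreted into medium read as a measure of general secretion.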 Further: potency means the concentration at half of the fitted maximal effect. The gist of the method: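 Counterscreen identifying compounds that disrupt secretion, using SH-SY5Y cells with a constitutively secreted Gaussia luciferase reporter. A 20 h compound exposure (top 77 uM) precedes luminescent detection with coelenterazine.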
A short description of test [15]: qHTS for inhibitors of ER calcium dysfunction: SERCaMP assay screened against the NCATS CANVASS Library (AID 1347393). Further: nearly all actives have a fitted effect of over 40% in size. Further: potency means the concentration at half of the fitted maximal effect. The essentials: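 Thapsigargin-induced ER calcium depletion drives GLuc-SERCaMP secretion from SH-SY5Y cells; compounds given 16 h beforehand were scored by lowered coelenterazine luminescence after 4 h challenge.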
Test [16] can be described thus: Viability qHTS for inhibitors of the SERCaMP assay screened against the NCATS CANVASS Library (AID 1347400). Further: nearly all actives have a fitted effect of over 70% in size. Further: potency means the concentration at half of the fitted maximal effect. The gist of the method:
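Seed SH-SY5Y-GLuc SERCaMP MJH297 cells at 1000 per well, incubate 4 h, add compounds across an 11-point range, incubate 48 h at 37C, then add CellTiter-Glo and read luminescence.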

Test [17] can be described thus: Redox Reaction Profiling qHTS: Assay Interference Panel against the NCATS CANVASS Library (AID 1347401). Further: potency means the concentration at half of the fitted maximal effect. The essentials:
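Redox-cycling liability assessed as DTT-driven conversion of resazurin (5 uM, with 200 uM DTT, HEPES pH 7.3) to fluorescent resorufin. Fluorescence at 525/598 nm measured initially and after 15 min dark incubation.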

Test [18] is described as follows: UWB1.289 Cancer Cell Toxicity qHTS against the NCATS CANVASS Library (AID 1347347). Further: nearly all actives have a fitted effect of over 60% in size. Further: potency means the concentration at half of the fitted maximal effect. The essentials:
as §1

Test [19] can be described thus: qHTS for activators of dead-cell proteases activity screened against the NCATS CANVASS Library (AID 1347392).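 Further: luminescence from protease leaking out of membrane-damaged cells cleaving impermeant substrate; rising signal means more cytotoxicity.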 The essentials: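 Luminescent dead-cell protease readout (AAF-aminoluciferin, 15 min, room temperature) after 5 h compound treatment of HepG2 cells (2000/well, pre-attached 18 h). Eleven concentrations.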
A short description of test [20]: qHTS for inhibitors of Wild type Zika virus screened against the NCATS CANVASS Library (AID 1347396).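 Further: ATP luminescence of surviving cells so rescue from viral cell killing; series mostly up to about 46 µM.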 The essentials: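 Using ATP-based luminescence (CellTiter Glo), this screen scores rescue of Vero 766 cells from wild-type Zika killing at 72 h post-infection. Compounds are tested in a concentration series.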

Turning to `CC1=CC2=C[C@H](C)C[C@@]23OC(=C(C)C3=O)CC(C)(C)/C=C/C1=O`, the Potency in test [1] is 5950 nM (active); in test [2] it was 209 nM (active); in [3], 11800 nM (active); in test [4], 526 nM (active); in test [6], 2090 nM (active); in test [7], 662 nM (active). Moreover, the Potency in test [8] is 2640 nM (active); in test [9] it was 265 nM (active); in [10] it was 5290 nM (active); in test [12], 1720 nM (active); in test [14], 1930 nM (active); in test [16] it was 1520 nM (active). Moreover, the Potency result in [5], in [13], in test [15] and in test [17] was “inactive” throughout. Moreover, the call in [11] was inactive.

In the case of `C=C(C)C(=O)O[C@H]1C[C@H](C)[C@@H](OC(C)=O)CC[C@@]2(C)O[C@@H]2[C@H]2OC(=O)C(COC(C)=O)=C12`, the Potency in test [18] is 6660 nM (active); in test [1], 8410 nM (active); in test [2], 833 nM (active); in test [3] it was 7470 nM (active); in test [4], 3720 nM (active); in test [7], 6620 nM (active). The Potency in test [14] is 17200 nM (active); in [15], 860 nM (active); in test [16] it was 9570 nM (active). Moreover, the Potency entry in test [5], in test [12], in [19] and in test [17] was “inactive” throughout. The outcome in [11] was inactive.

Turning to `CN1CC[C@]2(c3cccc4c3N[C@@H]3N(C)CC[C@]43[C@@]34CCN(C)[C@@H]3Nc3c([C@]56CCN(C)[C@H]5Nc5ccccc56)cccc34)c3ccccc3N[C@H]12`, the Potency in test [18] was 4720 nM (active); in [1] it was 18800 nM (active); in [2], 9350 nM (active); in test [3], 10600 nM (active); in test [4], 2960 nM (active); in [6], 9350 nM (active). Also, the Potency was 1320 nM (active) in test [7]; 4690 nM (active) in test [8]; 9410 nM (active) in [10]; 13700 nM (active) in test [12]; 4800 nM (active) in [16]. Moreover, the Potency result in [5], in [15] and in test [17] was “inactive” in each case.

In the case of `O=C(O)[C@@]12COC3(O)C1CCN1CC[C@H]3[C@@H]1c1c2[nH]c2ccccc12`, the Potency result in test [18], in test [1], in [2], in test [3], in test [4] and in test [5] was “inactive” in each case. For the same compound, the Potency entry in [6], in test [8], in test [9], in [10], in [12] and in test [13] was “inactive” each time. Besides, the Potency result in test [14], in [19], in test [20] and in [16] was “inactive” throughout. Further, the result in [11] was inactive. Also, in test [17], the Potency is 21500 nM (active).

On to `CN1C(=O)[C@]23SS[C@@]1(C)C(=O)N2[C@H]1Nc2ccccc2[C@]1(c1c[nH]c2ccccc12)[C@@H]3O`, for which the Potency was 747 nM (active) in [18]; 237 nM (active) in [1]; 132 nM (active) in [2]; 743 nM (active) in test [4]; 2350 nM (active) in test [6]; 743 nM (active) in [7]. For the same compound, the Potency in test [8] is 2960 nM (active); in test [9] it was 941 nM (active); in test [12] it was 21700 nM (active); in test [14], 1720 nM (active); in [16], 2400 nM (active); in test [17], 24100 nM (active). The Potency entry in [10], in test [19] and in [15] was “inactive” each time. Moreover, the result in [11] was inactive.

`CC1C(=O)C23CCC1C[C@]21O[C@@H]2C(C)(C)C=CC(=O)[C@@]23COC1=O` (stereo partly drawn): the Potency result in [18], in test [1], in test [2], in test [3], in test [4] and in [5] was “inactive” in each case. For the same compound, the Potency result in [6], in test [7], in test [8], in test [9], in [10] and in test [12] was “inactive” throughout. For the same compound, the Potency entry in test [13], in test [14], in test [19], in [20], in test [16] and in test [17] was “inactive” in each case. Further, in test [11], the call was inactive.
